Laboratory results as given in PubChem BioAssay AID1835 (Johns Hopkins Ion Channel Center, 2009).
Out of some 2,400 compounds screened, about 750 (31%) were called active. The list shows a part of the results. Values without a mark were called inactive.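 The calls were made as follows: active = median signal gain over dofetilide-blocked control wells reaching their mean plus 3 SD, so readout 1 at least 0; inactive = the rest.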

biological target: Voltage-gated inwardly rectifying potassium channel KCNH2 (Homo sapiens) (UniProt Q12809); assay: hERG protection against dofetilide inhibition, confirmation, cell-based, thallium flux, duplicate retest, dofetilide IC70 (AID 1835); details: hERG cell line, FluxOR thallium flux, dofetilide-blocked; at 10 µM; stronger effect = higher value
Sequence (Q12809 whole entry, looked up): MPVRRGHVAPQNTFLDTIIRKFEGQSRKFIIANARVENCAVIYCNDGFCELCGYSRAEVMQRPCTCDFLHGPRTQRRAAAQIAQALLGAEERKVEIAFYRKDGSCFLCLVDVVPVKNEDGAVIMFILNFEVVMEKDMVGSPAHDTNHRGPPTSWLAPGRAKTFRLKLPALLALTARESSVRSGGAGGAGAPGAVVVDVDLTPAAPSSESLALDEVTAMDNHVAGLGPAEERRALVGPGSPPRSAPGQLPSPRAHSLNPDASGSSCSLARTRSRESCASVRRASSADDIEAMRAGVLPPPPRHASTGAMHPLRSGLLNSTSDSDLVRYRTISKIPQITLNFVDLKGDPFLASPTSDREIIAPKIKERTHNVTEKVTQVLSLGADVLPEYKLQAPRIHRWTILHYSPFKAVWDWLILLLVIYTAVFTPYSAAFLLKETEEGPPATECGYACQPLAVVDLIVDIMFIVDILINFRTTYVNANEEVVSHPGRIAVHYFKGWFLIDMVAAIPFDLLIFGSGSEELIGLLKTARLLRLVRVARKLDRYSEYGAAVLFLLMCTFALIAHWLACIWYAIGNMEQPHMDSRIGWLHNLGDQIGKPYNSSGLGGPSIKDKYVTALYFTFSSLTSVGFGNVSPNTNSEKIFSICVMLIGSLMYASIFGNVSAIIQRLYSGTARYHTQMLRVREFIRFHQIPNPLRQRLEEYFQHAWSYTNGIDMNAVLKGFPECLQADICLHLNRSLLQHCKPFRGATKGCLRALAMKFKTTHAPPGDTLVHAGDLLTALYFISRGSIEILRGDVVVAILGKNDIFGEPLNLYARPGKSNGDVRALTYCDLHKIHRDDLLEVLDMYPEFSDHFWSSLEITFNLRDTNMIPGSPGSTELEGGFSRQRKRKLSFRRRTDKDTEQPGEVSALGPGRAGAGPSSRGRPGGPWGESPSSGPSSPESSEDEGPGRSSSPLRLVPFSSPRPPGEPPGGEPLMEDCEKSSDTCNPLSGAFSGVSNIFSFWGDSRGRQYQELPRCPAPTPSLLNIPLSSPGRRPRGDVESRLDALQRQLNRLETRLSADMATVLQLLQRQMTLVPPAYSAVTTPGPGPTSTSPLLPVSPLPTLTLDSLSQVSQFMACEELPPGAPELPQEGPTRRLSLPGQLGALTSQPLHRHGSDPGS

SMILES	activity increase over dofetilide control, less the hit threshold
COc1ccc(S(=O)(=O)N2CCN(C(=O)CNC(=O)c3ccc4c(c3)OCO4)CC2)cc1	-11%
O=C(CN1CCCCCCC1)Nc1cccc(Cl)c1Cl	-14%
Cc1ccc(C)c(NC(=S)NC(=O)c2cncc(Br)c2)c1	6% (active)
COc1ccc(C(=O)CC(=O)C(=O)Nc2ccc(C)c(C)c2)cc1	-3%
COc1ccc(CCN2C(=O)CSC2=S)cc1OC	-16%
CCNC(=S)Nc1scc(-c2ccccc2)c1C(=O)OCC	5% (active)
Oc1c(Cl)cc(Cl)cc1Sc1cc(Cl)cc(Cl)c1O	76% (active)
O=C(O)/C=C/c1cn(-c2ccccc2)nc1-c1ccc(-c2ccc([N+](=O)[O-])cc2)o1	27% (active)
CC(C(=O)N1CCN(c2ccc([N+](=O)[O-])cc2)CC1)N1C(=O)C2CC=CCC2C1=O (centres undefined)	-9%
CCOP(=O)(OCC)C(NC(=O)c1ccc(OC)c(OC)c1)c1ccccc1 (centres undefined)	-14%
Cc1nn(C)cc1C(=O)Nc1ccc2c(c1)OCCO2	-8%
Cc1ccc2[nH]cc(CCNC(=O)/C=C/c3ccco3)c2c1	-14%
O=C(NC(=S)Nc1ccccc1N1CCCC1)c1cccs1	0%
O=C(NC(=S)Nc1ccc(N2CCCCC2)cc1)c1ccco1	45% (active)
O=C(Nc1nnc(-c2ccc3c(c2)CCCC3)o1)c1ccc(Cl)cc1Cl	9% (active)
CC(NC(=S)NC1CCCCC1)c1ccccc1 (centres undefined)	-11%
Cc1nn(CCC(=O)NNC(=S)Nc2ccc(F)cc2)c(C)c1[N+](=O)[O-]	-24%

SMILES	activity increase over dofetilide control, less the hit threshold
Cc1ccc(NS(=O)(=O)c2cn(C)c(=O)n(C)c2=O)c(C)c1	0% (active)
O=c1c2cc(Br)ccc2nc(-c2ccc([N+](=O)[O-])cc2)n1O	47% (active)
COc1ccc(-c2csc(NC(=S)NC(=O)c3ccco3)n2)cc1Br	-17%
Cn1c(O)c(N=NC(=S)Nc2ccccc2F)c2cc(S(=O)(=O)N3CCOCC3)ccc21	-22%
COc1cc(/C=C2/SC(=S)N(CC(=O)O)C2=O)ccc1OCC(=O)Nc1ccc(C)c(C)c1	89% (active)
O=C(CSc1ccccc1)N1CCN(S(=O)(=O)c2cccs2)CC1	-10%
CCOC(=O)c1nnn(CC(=O)Nc2cccc(F)c2)c1C(=O)OCC	-1%
CCc1nnc(NC(=O)COc2ccc([N+](=O)[O-])cc2)s1	-11%
Cc1ccc([N+](=O)[O-])c2c1C(N1CC(C)OC(C)C1)C(C)(C)O2 (centres undefined)	-24%
O=c1cc(O)c2sc(Nc3ccc(F)c(Cl)c3)nc2[nH]1	-15%
O=C(Nc1ccc(NC(=O)C2CC2)nc1)c1cccs1	-21%
CC(C)(C)Cc1nnc(NC(=O)c2ccco2)s1	-13%
COc1ccccc1-n1cnc2cc(NS(=O)(=O)c3ccc(Br)cc3)ccc21	-24%
O=C(NCc1cccnc1)c1ccc(NS(=O)(=O)c2ccc(F)cc2)cc1	-9%
Cc1occc1C(=O)NNC(=S)NC(=O)COc1ccc(Cl)cc1Cl	100% (active)
COc1cc(S(=O)(=O)Nc2c(C)cc(C)cc2C)ccc1Cl	-10%
CCC(=O)Nc1cc(-c2nnc(OC)c3ccccc23)ccc1N1CCOCC1	-1%
